# Measurements published in publication PMC7862700, “An all-to-all approach to the identification of sequence-specific readers for epigenetic DNA modifications on cytosine”.
# Assays:
# Experiment in all cases: DAPPL (digital affinity profiling via proximity ligation, sequencing); 10 mM Tris-HCl pH 7.5, 50 mM NaCl, 1 mM DTT, 4% glycerol, room temperature, 30 min; GST-TFs on glutathione beads, 16-mer random dsDNA library, 0.1% formaldehyde crosslink after washing; high values mean tight binding
# Details in all cases: protein: recombinant; tags: N-terminal GST; dsDNA, one strand shown
# FLI1 = molecular target: T1, FLI1 (Homo sapiens, UniProt Q01543 1-452)
# T1 sequence: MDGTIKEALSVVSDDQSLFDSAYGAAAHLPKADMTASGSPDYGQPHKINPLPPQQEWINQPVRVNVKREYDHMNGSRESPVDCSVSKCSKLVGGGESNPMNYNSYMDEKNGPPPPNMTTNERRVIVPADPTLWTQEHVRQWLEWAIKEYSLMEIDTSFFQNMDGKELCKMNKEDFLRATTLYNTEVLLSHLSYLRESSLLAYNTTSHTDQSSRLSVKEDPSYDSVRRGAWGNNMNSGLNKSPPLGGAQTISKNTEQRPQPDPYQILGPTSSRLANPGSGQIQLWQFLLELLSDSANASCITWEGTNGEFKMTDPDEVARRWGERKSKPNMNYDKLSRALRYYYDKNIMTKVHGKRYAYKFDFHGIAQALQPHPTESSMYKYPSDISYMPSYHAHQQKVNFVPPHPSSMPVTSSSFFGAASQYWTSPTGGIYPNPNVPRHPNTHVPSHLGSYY
# Outline: (§1)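 Beads coated with glutathione captured GST-fused human transcription factors that had been expressed in yeast, and the factors were then given DNA barcodes and pooled with a tag-only sample. The pools were incubated with 200 nmole of a random double-stranded 16-mer DNA library in Tris/NaCl/DTT/glycerol buffer for 30 min at room temperature, washed, crosslinked with 0.1% formaldehyde and proximity-ligated with BsaI/T4 ligase at 37 °C for 1 h. PCR amplification and Illumina NextSeq500 sequencing came last. Binding signal is each hexamer's read frequency for a factor divided by its frequency for the tag-only sample.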
# ELK1 = molecular target: T2, ELK1 (Homo sapiens, UniProt P19419 1-428)
# T2 sequence: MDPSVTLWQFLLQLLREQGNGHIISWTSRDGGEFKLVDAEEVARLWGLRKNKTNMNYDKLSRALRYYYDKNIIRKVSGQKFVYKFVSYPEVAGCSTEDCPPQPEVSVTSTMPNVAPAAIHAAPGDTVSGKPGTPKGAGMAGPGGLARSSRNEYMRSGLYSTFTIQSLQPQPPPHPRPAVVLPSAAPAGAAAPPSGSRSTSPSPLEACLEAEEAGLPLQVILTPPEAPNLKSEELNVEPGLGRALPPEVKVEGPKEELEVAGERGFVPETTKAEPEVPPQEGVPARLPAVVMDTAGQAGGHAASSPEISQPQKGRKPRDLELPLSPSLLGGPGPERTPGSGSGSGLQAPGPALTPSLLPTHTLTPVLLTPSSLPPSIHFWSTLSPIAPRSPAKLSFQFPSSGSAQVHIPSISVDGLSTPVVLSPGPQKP
# Outline: as §1
# GABPA = molecular target: T3, GABPA (Homo sapiens, UniProt Q06546 1-454)
# T3 sequence: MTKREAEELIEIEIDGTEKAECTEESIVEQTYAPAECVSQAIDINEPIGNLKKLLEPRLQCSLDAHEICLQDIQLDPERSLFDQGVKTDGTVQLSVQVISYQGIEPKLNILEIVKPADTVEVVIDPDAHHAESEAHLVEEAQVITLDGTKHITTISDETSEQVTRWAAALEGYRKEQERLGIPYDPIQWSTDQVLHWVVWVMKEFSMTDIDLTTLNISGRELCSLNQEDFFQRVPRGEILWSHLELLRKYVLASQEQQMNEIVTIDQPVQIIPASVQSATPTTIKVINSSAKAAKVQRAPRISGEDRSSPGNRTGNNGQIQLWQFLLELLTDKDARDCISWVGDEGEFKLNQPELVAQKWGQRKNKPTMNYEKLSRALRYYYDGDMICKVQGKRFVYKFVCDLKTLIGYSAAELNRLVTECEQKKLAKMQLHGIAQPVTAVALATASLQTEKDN
# Outline: as §1
# ERG = molecular target: T4, ERG (Homo sapiens, UniProt P11308 1-479)
# T4 sequence: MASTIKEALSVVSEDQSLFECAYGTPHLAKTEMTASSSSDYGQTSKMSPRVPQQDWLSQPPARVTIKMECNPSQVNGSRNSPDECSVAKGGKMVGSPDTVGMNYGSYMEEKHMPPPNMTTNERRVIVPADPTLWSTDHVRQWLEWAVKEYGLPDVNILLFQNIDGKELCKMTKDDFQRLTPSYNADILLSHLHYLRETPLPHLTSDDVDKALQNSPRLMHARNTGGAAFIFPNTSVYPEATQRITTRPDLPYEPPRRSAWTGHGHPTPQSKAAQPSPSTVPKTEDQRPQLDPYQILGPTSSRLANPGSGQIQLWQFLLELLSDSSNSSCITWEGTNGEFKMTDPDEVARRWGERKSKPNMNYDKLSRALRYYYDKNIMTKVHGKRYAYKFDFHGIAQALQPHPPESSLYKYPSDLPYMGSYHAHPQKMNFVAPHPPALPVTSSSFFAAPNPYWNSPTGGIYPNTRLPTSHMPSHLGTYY
# Outline: as §1
# ELF1 = ELF1 (Homo sapiens, UniProt P32519 1-619)
# Sequence of ELF1 (P32519 whole entry): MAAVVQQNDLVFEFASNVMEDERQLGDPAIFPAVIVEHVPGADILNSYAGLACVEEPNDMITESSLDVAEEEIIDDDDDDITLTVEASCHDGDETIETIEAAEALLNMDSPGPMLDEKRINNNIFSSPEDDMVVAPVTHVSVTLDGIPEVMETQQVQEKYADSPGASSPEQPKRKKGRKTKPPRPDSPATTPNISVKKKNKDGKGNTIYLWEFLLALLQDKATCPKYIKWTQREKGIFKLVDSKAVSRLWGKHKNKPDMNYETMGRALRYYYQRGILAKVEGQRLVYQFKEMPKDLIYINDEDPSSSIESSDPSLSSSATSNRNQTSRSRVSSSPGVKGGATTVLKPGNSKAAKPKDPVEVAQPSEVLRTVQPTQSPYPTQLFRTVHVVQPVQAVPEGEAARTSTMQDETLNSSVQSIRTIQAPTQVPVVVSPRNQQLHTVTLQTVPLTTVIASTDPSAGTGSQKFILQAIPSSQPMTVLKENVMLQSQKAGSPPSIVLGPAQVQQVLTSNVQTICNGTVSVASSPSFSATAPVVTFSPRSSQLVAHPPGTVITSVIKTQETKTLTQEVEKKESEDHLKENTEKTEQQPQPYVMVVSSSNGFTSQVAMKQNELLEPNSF
# Outline: as §1
# EHF = molecular target: T5, EHF (Homo sapiens, UniProt Q9NZC4 1-300)
# T5 sequence: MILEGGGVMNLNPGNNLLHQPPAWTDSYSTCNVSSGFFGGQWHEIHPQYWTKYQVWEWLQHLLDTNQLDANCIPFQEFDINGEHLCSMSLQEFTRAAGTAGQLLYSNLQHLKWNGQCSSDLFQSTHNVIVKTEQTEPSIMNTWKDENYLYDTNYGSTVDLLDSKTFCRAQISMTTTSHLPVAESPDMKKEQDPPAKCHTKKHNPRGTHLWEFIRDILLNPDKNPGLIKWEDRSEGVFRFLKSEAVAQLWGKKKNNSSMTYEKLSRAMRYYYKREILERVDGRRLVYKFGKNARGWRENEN
# Outline: as §1
# SPI1 = SPI1 (Homo sapiens, UniProt P17947 1-270)
# Outline: as §1
# SPIB = SPIB (Homo sapiens, UniProt Q01892 1-262)
# Sequence of SPIB (Q01892 whole entry): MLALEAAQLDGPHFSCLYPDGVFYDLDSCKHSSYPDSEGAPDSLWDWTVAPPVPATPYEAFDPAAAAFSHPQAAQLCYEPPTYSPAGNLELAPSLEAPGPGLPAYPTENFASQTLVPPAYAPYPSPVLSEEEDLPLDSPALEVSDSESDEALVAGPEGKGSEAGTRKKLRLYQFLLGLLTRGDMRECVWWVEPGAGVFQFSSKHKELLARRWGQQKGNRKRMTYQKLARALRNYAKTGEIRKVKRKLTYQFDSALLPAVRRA
# Outline: as §1
# ELK3 = molecular target: T6, ELK3 (Homo sapiens, UniProt P41970 1-407)
# T6 sequence: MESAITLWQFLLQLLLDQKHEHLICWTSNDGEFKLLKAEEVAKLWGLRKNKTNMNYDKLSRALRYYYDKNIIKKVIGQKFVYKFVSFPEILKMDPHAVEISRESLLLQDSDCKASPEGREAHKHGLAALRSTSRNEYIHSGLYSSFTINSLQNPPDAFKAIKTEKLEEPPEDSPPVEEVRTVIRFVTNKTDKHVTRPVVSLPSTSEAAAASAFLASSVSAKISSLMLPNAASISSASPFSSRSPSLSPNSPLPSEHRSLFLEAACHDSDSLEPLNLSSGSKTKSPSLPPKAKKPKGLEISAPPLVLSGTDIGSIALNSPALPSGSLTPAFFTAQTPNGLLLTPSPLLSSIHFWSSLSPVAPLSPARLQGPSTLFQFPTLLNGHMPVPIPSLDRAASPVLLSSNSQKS
# Outline: as §1
# FEV = molecular target: T7, FEV (Homo sapiens, UniProt Q99581 1-238)
# T7 sequence: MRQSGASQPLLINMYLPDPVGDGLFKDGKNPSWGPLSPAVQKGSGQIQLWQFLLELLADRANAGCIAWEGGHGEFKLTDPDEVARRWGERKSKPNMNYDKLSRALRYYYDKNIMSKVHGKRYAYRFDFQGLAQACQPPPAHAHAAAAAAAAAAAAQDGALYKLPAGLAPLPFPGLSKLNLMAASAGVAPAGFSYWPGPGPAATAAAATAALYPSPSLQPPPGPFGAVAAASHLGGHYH
# Outline: as §1
# ETV5 = ETV5 (Homo sapiens, UniProt P41161 1-510)
# Sequence of ETV5 (P41161 whole entry): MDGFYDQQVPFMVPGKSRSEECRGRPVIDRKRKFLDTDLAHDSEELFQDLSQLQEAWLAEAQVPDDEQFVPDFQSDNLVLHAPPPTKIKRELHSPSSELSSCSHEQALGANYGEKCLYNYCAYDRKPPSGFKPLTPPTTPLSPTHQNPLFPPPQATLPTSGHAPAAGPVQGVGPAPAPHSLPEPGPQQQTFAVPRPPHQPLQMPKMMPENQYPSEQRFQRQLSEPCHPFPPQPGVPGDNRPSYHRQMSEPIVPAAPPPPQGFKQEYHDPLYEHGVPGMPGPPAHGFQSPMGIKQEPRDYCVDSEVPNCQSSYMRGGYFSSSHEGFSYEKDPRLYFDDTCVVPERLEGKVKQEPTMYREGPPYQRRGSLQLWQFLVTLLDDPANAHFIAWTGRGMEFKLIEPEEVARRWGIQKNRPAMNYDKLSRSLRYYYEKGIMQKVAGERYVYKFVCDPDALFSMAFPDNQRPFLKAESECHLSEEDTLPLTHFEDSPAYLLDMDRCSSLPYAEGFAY
# Outline: as §1
# SPIC = molecular target: T8, SPIC (Homo sapiens, UniProt Q8N5J4 1-248)
# T8 sequence: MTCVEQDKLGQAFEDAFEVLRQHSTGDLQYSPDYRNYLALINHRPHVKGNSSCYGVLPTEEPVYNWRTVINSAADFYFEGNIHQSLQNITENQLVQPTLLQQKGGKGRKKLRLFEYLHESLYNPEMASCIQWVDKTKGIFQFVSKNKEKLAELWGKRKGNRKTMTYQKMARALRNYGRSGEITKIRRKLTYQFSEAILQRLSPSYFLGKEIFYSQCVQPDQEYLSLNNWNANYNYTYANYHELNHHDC
# Outline: as §1
# ELF4 = ELF4 (Homo sapiens, UniProt Q99607 1-663)
# Sequence of ELF4 (Q99607 whole entry): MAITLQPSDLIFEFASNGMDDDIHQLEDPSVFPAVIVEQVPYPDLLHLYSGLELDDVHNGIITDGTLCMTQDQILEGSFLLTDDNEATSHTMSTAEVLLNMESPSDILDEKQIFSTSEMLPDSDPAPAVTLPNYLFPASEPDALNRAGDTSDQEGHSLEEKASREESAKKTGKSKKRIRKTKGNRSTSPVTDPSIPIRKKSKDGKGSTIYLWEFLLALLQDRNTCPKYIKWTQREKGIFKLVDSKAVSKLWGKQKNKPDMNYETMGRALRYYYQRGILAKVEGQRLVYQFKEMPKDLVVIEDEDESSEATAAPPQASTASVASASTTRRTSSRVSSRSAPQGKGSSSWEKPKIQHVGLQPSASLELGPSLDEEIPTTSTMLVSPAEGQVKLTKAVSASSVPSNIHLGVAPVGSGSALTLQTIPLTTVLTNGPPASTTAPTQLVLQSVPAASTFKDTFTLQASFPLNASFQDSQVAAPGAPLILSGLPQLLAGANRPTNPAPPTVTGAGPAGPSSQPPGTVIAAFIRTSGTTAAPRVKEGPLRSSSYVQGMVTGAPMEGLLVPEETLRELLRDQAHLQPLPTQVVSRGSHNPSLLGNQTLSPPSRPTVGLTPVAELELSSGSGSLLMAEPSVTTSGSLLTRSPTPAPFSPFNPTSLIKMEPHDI
# Outline: as §1
# ELK4 = molecular target: T9, ELK4 (Homo sapiens, UniProt P28324-2 1-405)
# T9 sequence: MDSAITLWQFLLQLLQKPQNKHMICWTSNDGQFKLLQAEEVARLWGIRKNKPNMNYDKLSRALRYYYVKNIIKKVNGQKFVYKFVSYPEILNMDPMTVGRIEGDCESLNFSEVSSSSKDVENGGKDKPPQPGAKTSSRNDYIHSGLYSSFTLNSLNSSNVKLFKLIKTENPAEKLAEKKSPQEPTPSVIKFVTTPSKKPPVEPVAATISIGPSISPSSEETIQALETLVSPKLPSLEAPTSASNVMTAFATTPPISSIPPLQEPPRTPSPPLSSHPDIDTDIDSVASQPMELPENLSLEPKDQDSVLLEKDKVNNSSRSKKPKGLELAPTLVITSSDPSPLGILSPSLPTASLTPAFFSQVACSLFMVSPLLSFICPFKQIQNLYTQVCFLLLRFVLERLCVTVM
# Outline: as §1
# ETV2 = molecular target: T10, ETV2 (Homo sapiens, UniProt O00321 1-342)
# T10 sequence: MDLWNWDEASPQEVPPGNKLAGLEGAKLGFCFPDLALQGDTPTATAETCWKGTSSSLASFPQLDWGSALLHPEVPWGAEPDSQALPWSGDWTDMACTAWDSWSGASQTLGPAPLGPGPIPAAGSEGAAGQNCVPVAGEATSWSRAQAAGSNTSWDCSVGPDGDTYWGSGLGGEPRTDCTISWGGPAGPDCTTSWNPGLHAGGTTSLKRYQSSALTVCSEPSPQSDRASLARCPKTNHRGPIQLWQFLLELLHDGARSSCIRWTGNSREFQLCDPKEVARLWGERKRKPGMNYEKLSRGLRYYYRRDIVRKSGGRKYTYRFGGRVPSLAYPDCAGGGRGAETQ
# Outline: as §1
# ELF3 = molecular target: T11, ELF3 (Homo sapiens, UniProt P78545 1-371)
# T11 sequence: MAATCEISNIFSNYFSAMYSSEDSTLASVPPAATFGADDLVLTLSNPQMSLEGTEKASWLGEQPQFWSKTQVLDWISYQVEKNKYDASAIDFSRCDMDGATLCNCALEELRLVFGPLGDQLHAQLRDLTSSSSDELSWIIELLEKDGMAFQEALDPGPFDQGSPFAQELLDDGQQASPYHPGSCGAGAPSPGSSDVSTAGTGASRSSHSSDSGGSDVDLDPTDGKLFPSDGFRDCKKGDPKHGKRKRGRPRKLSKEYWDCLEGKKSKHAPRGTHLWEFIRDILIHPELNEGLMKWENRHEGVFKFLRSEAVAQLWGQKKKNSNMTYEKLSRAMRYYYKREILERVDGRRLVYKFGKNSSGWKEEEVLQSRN
# Outline: as §1
# ETV1 = ETV1 (Homo sapiens, UniProt P50549 1-477)
# Sequence of ETV1 (P50549 whole entry): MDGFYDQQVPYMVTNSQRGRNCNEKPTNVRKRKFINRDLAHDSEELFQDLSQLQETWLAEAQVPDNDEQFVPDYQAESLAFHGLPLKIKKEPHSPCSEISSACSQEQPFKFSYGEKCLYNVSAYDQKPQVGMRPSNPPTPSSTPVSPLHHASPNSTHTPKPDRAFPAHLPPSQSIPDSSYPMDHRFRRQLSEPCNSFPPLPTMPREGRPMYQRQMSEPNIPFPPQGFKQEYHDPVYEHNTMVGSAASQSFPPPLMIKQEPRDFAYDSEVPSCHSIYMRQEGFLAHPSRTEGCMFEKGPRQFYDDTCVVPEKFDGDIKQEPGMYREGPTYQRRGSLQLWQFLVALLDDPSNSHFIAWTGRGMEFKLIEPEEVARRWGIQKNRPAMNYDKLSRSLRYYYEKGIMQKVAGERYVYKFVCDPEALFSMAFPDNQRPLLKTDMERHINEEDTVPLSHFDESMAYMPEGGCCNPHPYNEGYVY
# Outline: as §1
sequence,measurement,setting,value
CACCCG,binding signal,FLI1,"1.14 fold enrichment (6-mer frequency, TF over GST control)"
same,binding signal,ELK1,"1.24 fold enrichment (6-mer frequency, TF over GST control)"
same,binding signal,GABPA,"1.18 fold enrichment (6-mer frequency, TF over GST control)"
same,binding signal,ERG,"1.21 fold enrichment (6-mer frequency, TF over GST control)"
same,binding signal,ELF1,"1.2 fold enrichment (6-mer frequency, TF over GST control)"
same,binding signal,EHF,"1.2 fold enrichment (6-mer frequency, TF over GST control)"
same,binding signal,SPI1,"1.12 fold enrichment (6-mer frequency, TF over GST control)"
same,binding signal,SPIB,"1.28 fold enrichment (6-mer frequency, TF over GST control)"
same,binding signal,ELK3,"1.17 fold enrichment (6-mer frequency, TF over GST control)"
same,binding signal,FEV,"1.16 fold enrichment (6-mer frequency, TF over GST control)"
same,binding signal,ETV5,"1.21 fold enrichment (6-mer frequency, TF over GST control)"
same,binding signal,SPIC,"1.17 fold enrichment (6-mer frequency, TF over GST control)"
same,binding signal,ELF4,"1.18 fold enrichment (6-mer frequency, TF over GST control)"
same,binding signal,ELK4,"1.29 fold enrichment (6-mer frequency, TF over GST control)"
same,binding signal,ETV2,"1.2 fold enrichment (6-mer frequency, TF over GST control)"
same,binding signal,ELF3,"1.16 fold enrichment (6-mer frequency, TF over GST control)"
same,binding signal,ETV1,"1.14 fold enrichment (6-mer frequency, TF over GST control)"
